From PubChem BioAssay come the findings set out here.

A number with no mark means an inactive call. For part of these data: Entries with a potency or affinity are not part of this list. The source made the active and inactive calls. Unless noted, how the calls were made is not given here.

Assay [1] is described as follows: antimalarial activity against Dd2 strain (AID 2302;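 active means growth inhibition above 50% at the single 2 µM test dose, taken to imply half-maximal potency below 2 µM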;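 further: 0% = DMSO untreated growth and 100% = chloroquine plus artemisinin killed control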). The following applies: P. falciparum Dd2 in RBCs, LDH growth readout, 72 h; at 2 µM; active compounds read high.
Assay [2] in a line: HepG2 cytotoxicity, primary screen, cytotoxicity control for P. falciparum antimalarial project, cell-based, ATP luminescence (AID 2303;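 active means inhibition above 50%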;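 further: 0% = DMSO wells and 100% = digitonin-killed cells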). The following applies: HepG2 viability, 24-48 h, at 10 µM, active compounds read high.
Assay [3] addresses L-lactate dehydrogenase (Plasmodium falciparum (isolate CDC / Honduras)) (UniProt Q27743). The experiment in a line: PfLDH activity inhibition – cell lysate, 3D7 strain, counter-screen for P. falciparum growth inhibition project (AID 2304).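 Further: 0% = vehicle and 100% = reference inhibitor.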 The following applies: P. falciparum 3D7 crude extract, LDH APAD/NBT absorbance; at 2 µM; active compounds read high.
Assay [4] is described as follows: inhibition of 3D7 malaria parasite growth – strain 3D7 (AID 2306).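 Further: 0% = DMSO wells and 100% = chloroquine plus artemisinin control wells.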 The following applies: P. falciparum 3D7 erythrocytic growth, LDH absorbance, 72 h; at 2 µM; active compounds read high.
In assay [5] the target is Calcium-dependent protein kinase 1 (Plasmodium falciparum (isolate 3D7)) (UniProt P62344). Put plainly: PfCDPK1 kinase inhibitors, biochemical, TCAMS library (AID 1159585; cut-off not given, nearly all actives have IC50 up to about 0.98 µM;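 further: inhibitors leave more ATP so luminescence rises with inhibition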). The following applies: recombinant PfCDPK1, Kinase-Glo ATP depletion luminescence. In general terms: Kinase-Glo measures the ATP left after a reaction by luminescence.
Calcium-dependent protein kinase 1 (Plasmodium falciparum (isolate 3D7)), sequence (P62344 whole entry, looked up): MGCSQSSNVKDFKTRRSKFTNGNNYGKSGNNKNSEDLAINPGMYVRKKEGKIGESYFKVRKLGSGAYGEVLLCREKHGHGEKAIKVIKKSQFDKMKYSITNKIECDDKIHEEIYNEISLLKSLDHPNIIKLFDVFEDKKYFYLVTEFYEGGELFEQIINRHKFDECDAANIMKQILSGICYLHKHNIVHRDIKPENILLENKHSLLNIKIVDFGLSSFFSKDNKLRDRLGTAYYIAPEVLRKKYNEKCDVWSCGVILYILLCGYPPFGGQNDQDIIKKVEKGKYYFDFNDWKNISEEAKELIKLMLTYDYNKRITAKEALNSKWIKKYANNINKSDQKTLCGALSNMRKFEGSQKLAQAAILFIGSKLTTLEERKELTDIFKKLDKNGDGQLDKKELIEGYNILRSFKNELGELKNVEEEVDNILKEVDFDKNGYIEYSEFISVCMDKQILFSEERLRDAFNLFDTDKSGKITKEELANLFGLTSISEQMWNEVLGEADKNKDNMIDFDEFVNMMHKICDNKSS
In assay [6] the target is Plasmodium falciparum protein kinase 6 (PK6, PF3D7_1337100) (UniProt Q8IDW1). Put plainly: PfPK6 kinase inhibitors, biochemical, TCAMS library (AID 1159586). The following applies: recombinant PfPK6, Kinase-Glo ATP depletion luminescence.
Plasmodium falciparum protein kinase 6 (PK6, PF3D7_1337100), sequence (Q8IDW1 1-305): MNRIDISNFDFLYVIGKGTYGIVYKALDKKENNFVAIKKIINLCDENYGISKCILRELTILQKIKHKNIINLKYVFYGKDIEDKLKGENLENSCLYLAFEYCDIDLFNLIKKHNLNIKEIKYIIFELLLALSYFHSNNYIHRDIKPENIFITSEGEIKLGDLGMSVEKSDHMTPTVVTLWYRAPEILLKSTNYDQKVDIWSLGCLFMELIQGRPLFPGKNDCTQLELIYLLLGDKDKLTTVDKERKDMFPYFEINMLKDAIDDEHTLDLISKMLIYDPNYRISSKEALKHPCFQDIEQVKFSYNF
The target of assay [7] is Protein kinase 7 (PK7), Plasmodium falciparum 3D7 (PF3D7_0213400) (UniProt Q7YTF7). Put plainly: inhibition of Plasmodium PK7 catalytic activity – biochemical, TCAMS antimalarial set, Kinase-Glo luminescence (AID 1159587). The following applies: recombinant PfPK7, Kinase-Glo ATP depletion luminescence.
Protein kinase 7 (PK7), Plasmodium falciparum 3D7 (PF3D7_0213400), sequence (Q7YTF7 1-343): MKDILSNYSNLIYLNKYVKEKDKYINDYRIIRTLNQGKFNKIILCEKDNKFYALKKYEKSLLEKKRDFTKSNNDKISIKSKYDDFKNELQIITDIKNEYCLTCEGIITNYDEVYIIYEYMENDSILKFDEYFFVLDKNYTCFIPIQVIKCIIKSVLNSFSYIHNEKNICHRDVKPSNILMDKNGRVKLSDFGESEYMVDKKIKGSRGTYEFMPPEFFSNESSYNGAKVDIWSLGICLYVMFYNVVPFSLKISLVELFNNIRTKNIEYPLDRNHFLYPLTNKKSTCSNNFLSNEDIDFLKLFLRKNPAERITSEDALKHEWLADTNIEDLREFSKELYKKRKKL
For assay [8], the target named is Calcium-dependent protein kinase 4 (Plasmodium falciparum (isolate 3D7)) (UniProt Q8IBS5). Put plainly: PfCDPK4 kinase inhibitors, biochemical, TCAMS library (AID 1159588; cut-off not given, nearly all actives have IC50 up to about 0.91 µM). The following applies: recombinant PfCDPK4, Kinase-Glo ATP depletion luminescence.
Calcium-dependent protein kinase 4 (Plasmodium falciparum (isolate 3D7)), sequence (Q8IBS5 whole entry, looked up): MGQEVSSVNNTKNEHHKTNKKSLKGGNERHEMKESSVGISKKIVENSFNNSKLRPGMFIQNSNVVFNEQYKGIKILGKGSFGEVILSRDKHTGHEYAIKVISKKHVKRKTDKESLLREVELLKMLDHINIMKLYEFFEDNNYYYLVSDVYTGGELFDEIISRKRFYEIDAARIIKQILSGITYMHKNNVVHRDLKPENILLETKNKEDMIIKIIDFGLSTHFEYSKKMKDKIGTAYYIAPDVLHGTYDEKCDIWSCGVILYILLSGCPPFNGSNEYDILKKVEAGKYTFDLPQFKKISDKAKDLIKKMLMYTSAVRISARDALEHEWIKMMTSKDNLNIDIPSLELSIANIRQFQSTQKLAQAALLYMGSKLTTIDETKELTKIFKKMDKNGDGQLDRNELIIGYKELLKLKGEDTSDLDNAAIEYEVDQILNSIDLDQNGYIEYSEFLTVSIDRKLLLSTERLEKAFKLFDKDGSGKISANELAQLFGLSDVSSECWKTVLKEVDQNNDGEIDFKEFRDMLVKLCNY

For orientation: inhibition means the relative decrease from the control value, in per cent.

L-lactate dehydrogenase (Plasmodium falciparum (isolate CDC / Honduras)), sequence (Q27743 whole entry, looked up): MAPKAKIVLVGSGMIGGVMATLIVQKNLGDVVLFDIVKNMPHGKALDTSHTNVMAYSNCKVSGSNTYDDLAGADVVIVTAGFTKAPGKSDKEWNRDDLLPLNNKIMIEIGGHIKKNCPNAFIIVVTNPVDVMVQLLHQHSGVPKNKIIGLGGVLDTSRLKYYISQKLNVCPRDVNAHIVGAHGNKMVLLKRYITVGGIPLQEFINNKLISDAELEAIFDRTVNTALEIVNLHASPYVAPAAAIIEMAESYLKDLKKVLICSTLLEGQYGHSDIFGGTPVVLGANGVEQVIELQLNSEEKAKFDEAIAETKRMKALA

As for `COc1ccc(Cl)cc1N1CCN(CCCNC(=O)c2ccc(-c3nc4cc(Cl)c(C)cc4[nH]3)c(F)c2)CC1`, the growth inhibition in assay [1] is 91% (active); in assay [4], 99% (active). The inhibition is -1% in assay [2] and -6% in assay [3]. In addition, the result in assay [5], in assay [6], in assay [7] and in assay [8] was inactive.

As for `COCCn1c(C)cc(C(=O)CN2C(=O)NC(C)(c3ccc(C(C)(C)C)cc3)C2=O)c1C` (centres undefined), the figures for the growth inhibition in assay [1] and in assay [4] were 96% (active) and 97% (active), respectively. The inhibition in assay [2] was 7%; in assay [3], 1%. Moreover, the result in assay [5], in assay [6], in assay [7] and in assay [8] was inactive.

For `O=S(=O)(NCCN1CCCC1)c1ccc(-c2ccc(CNC3Cc4ccccc4C3)cc2)cc1`, the growth inhibition in assay [1] was 91% (active); in assay [4], 99% (active). Moreover, the values for the inhibition in assay [2] and in assay [3] were 61% (active) and 5%, respectively. For the same molecule, the result in assay [5], in assay [6], in assay [7] and in assay [8] was inactive.

In the case of `O=C(NCc1ccccc1)NC1CCN(c2ccnc3cc(Cl)ccc23)C1` (centres undefined), the values for the growth inhibition in assay [1] and in assay [4] were 99% (active) and 94% (active), respectively. Besides, the inhibition in assay [2] was 13%; in assay [3] it was -2%. For the same molecule, the outcome in assay [5], in assay [6], in assay [7] and in assay [8] was inactive.

As for `CN(C)CCOc1ccc2c(=O)cc(CCc3cccc(F)c3F)n(CC(=O)N(C)Cc3ccc(-c4ccc(C(F)(F)F)cc4)cc3)c2c1`, the growth inhibition in assay [1] was 60% (active); in assay [4] it was 90% (active). Also, the inhibition in assay [2] was 33%; in assay [3], 2%. For the same molecule, the result in assay [5], in assay [6], in assay [7] and in assay [8] was inactive.

For `C=CCC(C(=O)Nc1ccnc2ccc(OC)cc12)C1CCN(CCCCCCC)CC1` (centres undefined), the results for the growth inhibition in assay [1] and in assay [4] were 84% (active) and 86% (active), respectively. For the same molecule, the inhibition in assay [2] is 20%; in assay [3], -7%. Moreover, the outcome in assay [5], in assay [6], in assay [7] and in assay [8] was inactive.

As for `CCOc1ccc(-c2nonc2NC(=O)c2ccccc2)cc1OCC`, the growth inhibition in assay [1] was 100% (active); in assay [4], 99% (active). Also, the values for the inhibition in assay [2] and in assay [3] were 6% and 4%, respectively. Besides, the outcome in assay [5], in assay [6], in assay [7] and in assay [8] was inactive.

As for `Cc1nc2ccccc2c(=O)n1N=Cc1ccccc1[N+](=O)[O-]`, the growth inhibition in assay [1] is 26%; in assay [4], 94% (active). Also, the inhibition in assay [2] is -8%; in assay [3] it was 3%. Besides, the outcome in assay [5], in assay [6], in assay [7] and in assay [8] was inactive.

With `Cc1ccc(NC(=O)c2ccc(CN3CCCN(Cc4cccc(O)c4)CC3)cc2)cc1`, the growth inhibition was 31% in assay [1] and 90% (active) in assay [4]. Besides, the inhibition in assay [2] is 39%; in assay [3] it was -5%. The outcome in assay [5], in assay [6], in assay [7] and in assay [8] was inactive.

On to `Cc1ccc2[nH]c(-c3ccc(/C=C/C(=O)NC4CCN(Cc5ccccc5)CC4)cc3)nc2c1C`, for which the results for the growth inhibition in assay [1] and in assay [4] were 92% (active) and 101% (active), respectively. Besides, the inhibition in assay [2] is 22%; in assay [3] it was 4%. The result in assay [5], in assay [6], in assay [7] and in assay [8] was inactive.

On to `COCCN1CCC(N(Cc2ccc(-c3ccc(C(F)(F)F)cc3)cc2)C(=O)Cn2c(CCc3cccc(F)c3F)cc(=O)c3c2CCC3)CC1`, for which the values for the growth inhibition in assay [1] and in assay [4] were 48% and 85% (active), respectively. In addition, the inhibition was 31% in assay [2] and -5% in assay [3]. In addition, the outcome in assay [5], in assay [6], in assay [7] and in assay [8] was inactive.

For the molecule `CN(C)c1ccc(N=C2N=C(Nc3ccc(N(C)C)cc3)c3ccccc32)cc1`, the growth inhibition was 20% in assay [1] and 93% (active) in assay [4]. The inhibition in assay [2] is 23%; in assay [3], -5%. For the same molecule, the outcome in assay [5], in assay [6], in assay [7] and in assay [8] was inactive.

Take `OCC(c1ccccc1)n1c(COc2ccc(Cl)cc2)nc2c(OCCCN3CCCCC3)cccc21` (centres undefined): the results for the growth inhibition in assay [1] and in assay [4] were 68% (active) and 90% (active), respectively. The inhibition is 6% in assay [2] and -7% in assay [3]. Also, the result in assay [5], in assay [6], in assay [7] and in assay [8] was inactive.

On to `O=C(N[C@@H](Cc1cc(F)cc(F)c1)[C@H](O)CNCc1cccc(C(F)(F)F)c1)c1cc(C2CCCC2)cc(N2CCCC2=O)c1`, for which the growth inhibition was 45% in assay [1] and 95% (active) in assay [4]. The inhibition in assay [2] was 37%; in assay [3] it was -3%. Moreover, the result in assay [5], in assay [6], in assay [7] and in assay [8] was inactive.

For the molecule `COc1ccc(-c2cccc(NC(=O)c3ccc(Cl)cc3)c2)cc1CN1CCC(O)CC1`, the growth inhibition in assay [1] was 43%; in assay [4], 100% (active). Also, the inhibition in assay [2] is 51% (active); in assay [3], 3%. The result in assay [5], in assay [6], in assay [7] and in assay [8] was inactive.

Consider `COc1cccc2cc(C(=O)N[C@@H](CC(C)C)C(=O)NC3CC[C@@H](C)N(C(=O)Nc4ccncc4)CC3=O)oc12` (some centres undefined), for which the growth inhibition is 90% (active) in assay [1] and 95% (active) in assay [4]. The inhibition in assay [2] was 7%; in assay [3], -7%. Also, the outcome in assay [5], in assay [6], in assay [7] and in assay [8] was inactive.

As for `COc1ccc(-n2ncc(C(=O)N3CCC4(C3)C(=O)N(c3ccccc3)c3ccccc34)c2C)cc1` (centres undefined), the growth inhibition was 91% (active) in assay [1] and 88% (active) in assay [4]. Besides, the inhibition in assay [2] is 45%; in assay [3], 0%. Moreover, the outcome in assay [5], in assay [6], in assay [7] and in assay [8] was inactive.

Take `CC(C)c1ccc(NC(=O)c2cccc(CN3CCCN(CC4CCCCC4)CC3)c2)cc1`: the growth inhibition in assay [1] was 59% (active); in assay [4], 85% (active). The inhibition is 62% (active) in assay [2] and 2% in assay [3]. Besides, the outcome in assay [5], in assay [6], in assay [7] and in assay [8] was inactive.
